Data published in PubChem BioAssay (Tox21).
Records with an inconclusive call do not appear. Activity calls are given as the source filed them. Unless noted, calls follow the shape of the dose curve; as a rule, active = well fitted curve in the direction sought with a large enough effect in the repeat runs; inconclusive = weak or mixed curves; inactive = no such curve, though single readings can be large; an effect the other way counts as inactive or inconclusive.

Assays:
[1] = A CellTox Green Cytotoxicity Assay to monitor cytotoxicity in HEK293 cells - 32 hour (AID 1224881); also: nearly all actives have a fitted effect of over 40% in size
Outline: (§1)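 Cells (HEK293, 600/well) and dye reagent are dispensed together. After 5 h at 37 C, 23 nL compound is pinned in. Plates stay at 37 C for 40 h with fluorescence read at 0h, 8h, 16h, 24h, 32h and 40h.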

[2] = A CellTox Green Cytotoxicity Assay to monitor cytotoxicity in HepG2 cells - 0 hour (AID 1224882); also: nearly all actives have a fitted effect of over 35% in size
Outline: (§2)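 Cells and non-lytic dye reagent are dispensed together (600 HepG2 cells/well) and incubated 5 h before DMSO compound transfer. Kinetic fluorescence is then recorded in the same wells during 40 h at 37 C.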

[3] = A CellTox Green Cytotoxicity Assay to monitor cytotoxicity in HepG2 cells - 32 hour (AID 1224883); also: nearly all actives have a fitted effect of over 50% in size
Outline: as §2

[4] = A CellTox Green Cytotoxicity Assay to monitor cytotoxicity in HEK293 cells - 8 hour (AID 1224884); also: nearly all actives have a fitted effect of over 35% in size
Outline: as §1

[5] = qHTS RealTime-Glo MT Cell Viability Assay in HepG2 cells - 16 hour (AID 1224885); also: nearly all actives have a fitted effect of over 50% in size
Outline: (§3)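 Tox21 10K library screened in qHTS format on HepG2 cells carrying RealTime-Glo reagents. Compounds were added after a 5 h preincubation, and the luminescent signal from continuous culture was measured repeatedly during 40 h treatment.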

[6] = qHTS RealTime-Glo MT Cell Viability Assay in HEK293 cells - 24 hour (AID 1224886); also: top concentration of the series differs between compounds; nearly all actives have a fitted effect of over 50% in size
Outline: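 Luminescence generated by NanoLuc from substrate produced by living HEK293 cells served as the viability signal. Each value reflects the reading at its stated time point during continuous 40 h compound exposure at 37 C.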

[7] = qHTS RealTime-Glo MT Cell Viability Assay in HEK293 cells - 8 hour (AID 1224887); also: top concentration of the series differs between compounds; nearly all actives have a fitted effect of over 50% in size
Outline: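 Real-time viability in HEK293: signal arises when living cells convert a prosubstrate for NanoLuc in the medium, so luminescence tracks viable cell number. Compound (23 nL, DMSO) added 5 h post-seeding; kinetic reads at 0–40 h, 37 C.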

[8] = A CellTox Green Cytotoxicity Assay to monitor cytotoxicity in HEK293 cells - 16 hour (AID 1224888); also: nearly all actives have a fitted effect of over 35% in size
Outline: as §1

[9] = qHTS RealTime-Glo MT Cell Viability Assay in HepG2 cells - 0 hour (AID 1224889); also: nearly all actives have a fitted effect of over 50% in size
Outline: as §3

[10] = A CellTox Green Cytotoxicity Assay to monitor cytotoxicity in HepG2 cells - 8 hour (AID 1224890); also: nearly all actives have a fitted effect of over 45% in size
Outline: as §2

[11] = qHTS assay to identify small molecule antagonists of the estrogen receptor alpha (ER-alpha) signaling pathway using the BG1 cell line in the presence of 0.1 nM 17-beta-estradiol - cell viability counter screen (AID 1259241); also: nearly all actives have a fitted effect of over 40% in size
Outline: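 Live-cell protease activity (CellTiter-Fluor fluorescence, 30 min) was read in the same wells after VM7Luc4E2 cells had been exposed to compounds with 0.1 nM 17beta-estradiol for 22 hr at 37C.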

[12] = qHTS assay to identify small molecule antagonists of the androgen receptor (AR) signaling pathway using the MDA cell line in the presence of 0.5 nM R1881 - cell viability counter screen (AID 1259242); also: nearly all actives have a fitted effect of over 45% in size
Outline: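 Steps: plate MDA-kb2 cells, rest 5 hr at 37C without CO2; pin in compounds in DMSO; add R1881 to 0.5 nM final; incubate 16 hr; add CellTiter-Fluor, 30 min; read fluorescence.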

[13] = qHTS assay to identify small molecule phospholipidosis (PLD) inducers (AID 1259344; active = well fitted curve in the direction sought with a large enough effect; an effect the other way counts as inactive or inconclusive)
Outline: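 Image-based: LipidTOX Red pit count/intensity per well and per cell; HepG2, 24 h compound at 37 C, PFA fixation, Hoechst counterstain.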

[14] = qHTS assay to identify small molecule HDAC inhibitors (AID 1259364);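 also: wild-type HCT-116 cells with endogenous class I/II HDAC activity; top concentration of the series differs between compounds; nearly all actives have a fitted effect of over 45% in size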
Outline: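 Cells (HCT-116, wild type) are seeded at 1,500 per well, incubated overnight, treated with compound in DMSO for 2 hr, then developed with HDAC-Glo I/II reagent for 30 min at room temperature.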

[15] = qHTS assay to identify small molecule HDAC inhibitors - cell viability counter screen (AID 1259365)
Outline: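 HCT-116 (wild type), 1,500 cells/well, overnight 37C/5% CO2; compound in DMSO 2hr; CellTiter-Glo 30min RT; luminescence read.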

[16] = qHTS assay to identify small molecule agonists of the sonic hedgehog signaling (Shh) pathway - cell viability counter screen (AID 1259366); also: nearly all actives have a fitted effect of over 50% in size
Outline: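 CellTiter-Fluor fluorescence read-out, 1 hr at 37C, added after 23hr compound exposure. Cells: 3T3 Gli1-Luc, an NIH/3T3 clone with stably integrated Gli1-Luc reporter, plated 4hr before compound.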

[17] = qHTS assay to identify small molecule agonists of the sonic hedgehog signaling (Shh) pathway (AID 1259368; calls by dose curve;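 also: NIH/3T3-derived 3T3Gli1-Luc cells carrying a stable Gli1-driven firefly luciferase reporter; series mostly up to about 92 µM; nearly all actives have a fitted effect of over 15% in size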)
Outline: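 Cells of a mouse NIH/3T3 clone stably expressing luciferase under the Gli1 transcriptional response element are exposed to test chemicals for 24 hr at 37 C. Pathway activation is detected as a rise in luminescence.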

[18] = molecular target: Estrogen receptor (Homo sapiens) (UniProt P03372); assay: qHTS assay to identify small molecule antagonists of the estrogen receptor alpha (ER-alpha) signaling pathway using the BG1 cell line in the presence of 0.1 nM 17-beta-estradiol (AID 1259244); also: nearly all actives have a fitted effect of over 50% in size
Estrogen receptor (Homo sapiens), sequence (P03372 whole entry, looked up): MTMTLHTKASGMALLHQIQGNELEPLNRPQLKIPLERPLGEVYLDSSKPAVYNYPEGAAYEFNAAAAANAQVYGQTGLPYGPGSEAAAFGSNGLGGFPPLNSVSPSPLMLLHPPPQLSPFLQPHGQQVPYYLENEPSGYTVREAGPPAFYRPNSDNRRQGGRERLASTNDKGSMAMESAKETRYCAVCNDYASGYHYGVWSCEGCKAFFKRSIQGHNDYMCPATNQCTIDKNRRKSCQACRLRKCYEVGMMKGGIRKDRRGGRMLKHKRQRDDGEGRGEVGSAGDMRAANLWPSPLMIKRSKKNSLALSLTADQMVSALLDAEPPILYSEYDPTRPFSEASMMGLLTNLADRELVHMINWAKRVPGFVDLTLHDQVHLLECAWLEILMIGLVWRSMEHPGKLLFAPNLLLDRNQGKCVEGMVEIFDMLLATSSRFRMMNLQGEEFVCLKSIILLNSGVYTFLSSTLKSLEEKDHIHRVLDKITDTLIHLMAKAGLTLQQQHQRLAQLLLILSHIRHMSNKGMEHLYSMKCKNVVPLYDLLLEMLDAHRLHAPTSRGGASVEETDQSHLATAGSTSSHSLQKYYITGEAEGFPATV
Outline: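 Antagonist mode: compounds in DMSO are pinned onto VM7Luc4E2 reporter cells, 0.1 nM final 17beta-estradiol is added, and after 22 h at 37C luciferase luminescence is measured with ONE-Glo.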

[19] = qHTS assay to identify small molecule antagonists of the sonic hedgehog signaling (Shh) pathway - cell viability counter screen (AID 1259367); also: nearly all actives have a fitted effect of over 55% in size
Outline: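 Tox21 library chemicals were tested on a Gli1-Luc NIH/3T3 clone (2,000 cells/well) stimulated by conditioned medium; viability was quantified as fluorescence from CellTiter-Fluor reagent added at 23 hr.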
% is scaled to controls: 0 for no effect and ±100 for the full control effect.

CCc1oc2ccccc2c1C(=O)c1cc(I)c(O)c(I)c1
inactive: Potency [1] | Potency [2] | Potency [3] | Potency [4] | Potency [5] | Potency [6] | Potency [7] | Potency [8] | Potency [9] | Potency [10] | Potency [11] | Potency [12] | Potency [13] | Potency [14] | Potency [15] | Potency [16] | Potency [17]

C=C(C)c1cccc(C(=C)C)c1
inactive: Potency [1] | Potency [2] | Potency [3] | Potency [4] | Potency [5] | Potency [6] | Potency [7] | Potency [8] | Potency [9] | Potency [10] | Potency [11] | Potency [12] | Potency [18] | Potency [14] | Potency [15] | Potency [19] | Potency [17]

CCCCOC(=O)CO
inactive: Potency [1] | Potency [2] | Potency [3] | Potency [4] | Potency [5] | Potency [6] | Potency [7] | Potency [8] | Potency [9] | Potency [10] | Potency [11] | Potency [12] | Potency [18] | Potency [14] | Potency [15] | Potency [16] | Potency [17]

Cc1c(C)c([N+](=O)[O-])c(C(C)(C)C)c([N+](=O)[O-])c1C
inactive: Potency [1] | Potency [2] | Potency [3] | Potency [4] | Potency [5] | Potency [6] | Potency [7] | Potency [8] | Potency [9] | Potency [10] | Potency [11] | Potency [12] | Potency [18] | Potency [14] | Potency [15] | Potency [16] | Potency [17]

NC[C@H]1O[C@H](O[C@H]2[C@H](O[C@@H]3O[C@H](CO)[C@@H](O)[C@H]3O)C(O)[C@H](N)C[C@@H]2N)[C@H](N)[C@@H](O)[C@@H]1O (stereo partly specified)
inactive: cytotoxicity increase [1] -11.8% [at 6.97 µM] | cytotoxicity [2] 11.3% [at 6.97 µM] | cytotoxicity increase [3] 7.9% [at 6.97 µM] | cytotoxicity increase [4] -4.48% [at 6.97 µM] | activity change, negative = cytotoxic [5] 1.38% [at 6.97 µM] | activity change, negative = cytotoxicity [6] 4.78% [at 6.97 µM] | activity change, negative = cytotoxicity [7] -3.38% [at 6.97 µM] | activity change [8] -6.01% [at 6.97 µM, stronger effect = higher value] | activity change, negative = cytotoxicity [9] 1.18% [at 6.97 µM] | cytotoxicity increase [10] 12.8% [at 6.97 µM] | activity change, negative = cytotoxicity [11] 2.08% [at 8.39 µM] | viability change, negative = cytotoxic [12] 2.91% [at 8.39 µM] | Potency [13] | activity change, negative = inhibition [14] -0.407% [at 8.39 µM] | activity change, negative = cytotoxicity [15] -0.0056% [at 8.39 µM] | viability change, negative = cytotoxic [19] -1.51% [at 8.39 µM] | activity change [17] -1.1% [at 8.39 µM, stronger effect = higher value]

OC[C@@H](O)[C@@H](O)CO
inactive: Potency [1] | Potency [2] | Potency [3] | Potency [4] | Potency [5] | Potency [6] | Potency [7] | Potency [8] | Potency [9] | Potency [10] | Potency [11] | Potency [12] | Potency [18] | Potency [14] | Potency [15] | Potency [16] | Potency [19] | Potency [17]

C[C@@H](O)[C@H](N)C(=O)O
inactive: cytotoxicity increase [1] -5.17% [at 15.8 µM] | cytotoxicity [2] 7.45% [at 15.8 µM] | cytotoxicity increase [3] 4.24% [at 15.8 µM] | cytotoxicity increase [4] -5.26% [at 15.8 µM] | activity change, negative = cytotoxic [5] -0.0796% [at 15.8 µM] | activity change, negative = cytotoxicity [6] 0.683% [at 15.8 µM] | activity change, negative = cytotoxicity [7] -0.878% [at 15.8 µM] | activity change [8] -2.81% [at 15.8 µM, stronger effect = higher value] | activity change, negative = cytotoxicity [9] 0.322% [at 15.8 µM] | cytotoxicity increase [10] 6.73% [at 15.8 µM] | activity change, negative = cytotoxicity [11] -3.81% [at 19 µM] | viability change, negative = cytotoxic [12] 0.742% [at 19 µM] | Potency [13] | activity change, negative = inhibition [14] -3.34% [at 19 µM] | activity change, negative = cytotoxicity [15] -2.68% [at 19 µM] | viability change, negative = cytotoxic [16] 6.05% [at 19 µM] | viability change, negative = cytotoxic [19] 3.97% [at 19 µM] | activity change [17] 0.344% [at 18.9 µM, stronger effect = higher value]
